Experimental data: article PMC5540273 (PLoS ONE, 2017)

Experiments:
Settings in all cases: concentration: 1 μM, replicates: in singlicate; n = 1
PCTK2 = system: T1, PCTK2
T1 construct: gene CDK17

PCTK3 = system: T2, PCTK3
T2 construct: gene CDK18

PDGFRA = system: PDGFRA
PDGFRB = system: PDGFRB
PDPK1 = system: PDPK1
PFTAIRE2 = system: PFTAIRE2
PFTK1 = system: T3, PFTK1
T3 construct: gene CDK14

PHKG1 = system: PHKG1
PHKG2 = system: PHKG2
PIK3C2B = system: PIK3C2B
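Note: KINOMEscan kinase panel screen.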

SMILES	%Inh (PCTK2)	%Inh (PCTK3)	%Inh (PDGFRA)	%Inh (PDGFRB)	%Inh (PDPK1)	%Inh (PFTAIRE2)	%Inh (PFTK1)	%Inh (PHKG1)	%Inh (PHKG2)	%Inh (PIK3C2B)
O=C(Nc1n[nH]c2nc(-c3ccccc3O)ccc12)C1CC1 [SB-711880]	5%	15%	0%	0%	0%	5%	0%	17%	100%	14%
CC(=O)Nc1cn2nc(Oc3cccc(NC(=O)c4cccc(C(F)(F)F)c4)c3)ccc2n1	0%	6%	99.6%	100%	9%	0%	3%	31%	0%	0%
Cc1nn2c(=O)cc(N3CCO[C@H](C)C3)nc2n1Cc1cccc(Cl)c1Cl [GSK2373693]	0%	8%	1%	65%	0%	9%	5%	0%	0%	99.4%
Cc1ccc(NC(=O)c2ccc(Cl)c(Cl)c2)cc1-c1ccc(C(=O)Nc2ccncc2)cc1 [GSK1398460]	0%	25%	94.6%	100%	27%	23%	1%	0%	0%	0%
CC(C)NCC(Cc1ccccc1)NC(=O)c1cc(Br)c(-c2ccnc3[nH]ccc23)s1.Cl.Cl (centres unmarked) [GSK1383281]	13%	0%	37%	74%	0%	0%	27%	0%	16%	0%
Cc1ccc(NC(=O)c2ccnc(N3CCCCC3)c2)cc1-c1ccc(C(=O)NCC2CC2)cc1 [GW775610]	15%	0%	59%	98.3%	0%	19%	0%	0%	0%	18%
Nc1ncc(-c2cn[nH]c2)c2scc(-c3ccc4c(c3)CCN4C(=O)Cc3ccccc3)c12 [GSK2593067]	0%	29%	96%	100%	65%	0%	0%	0%	0%	0%
CC(C)c1nc(-c2cccc(NS(=O)(=O)c3c(F)cccc3F)c2)c(-c2ccnc(Nc3ccc(N4CCOCC4)nc3)n2)s1.Cl [GSK1723980]	100%	100%	88%	100%	0%	69%	82%	0%	0%	7%
Cn1cc(-c2ccc3c(c2)CCN3C(=O)Cc2cc(F)cc(F)c2F)c2c(N)ncnc21 [GSK2634140]	0%	7%	59%	98%	0%	3%	10%	0%	0%	82%
COc1ccc(C)c(Nc2ccnc(Nc3ccc(-c4cnc[nH]4)cc3)n2)c1.Cl [GW784041]	10%	2%	0%	76%	0%	0%	0%	0%	8%	0%
CCn1cnc2c(NCc3ccccc3)ncnc21 [SKF-96418]	0%	0%	0%	0%	0%	0%	0%	0%	0%	0%
Cc1cc(-c2ccnc(Nc3cccc(C#N)c3)n2)cc(C)c1O [GSK1440913]	55%	43%	4%	60%	0%	24%	18%	27%	15%	0%
CC(C)c1nc(-c2ccc(F)c(NS(=O)(=O)c3c(F)cccc3F)c2)c(-c2ccnc(Nc3ccc(N4CCOCC4)nc3)n2)s1 [GSK1804250]	94.9%	76%	88%	99.6%	11%	11%	71%	0%	9%	17%
COc1cccc2c(-c3ccncc3)c(-c3ccc(F)cc3)nn12 [GW468513]	11%	0%	0%	21%	10%	5%	0%	18%	0%	0%
CN(c1ccc(NC(=O)Nc2cccc(Cl)c2)cc1)c1ccnc(N)n1.Cl [GW830707]	0%	10%	97.5%	100%	20%	1%	15%	23%	0%	0%
CCOc1nccc(-c2c(-c3ccc(F)cc3)ncn2C2CCNCC2)n1 [SB-249175]	5%	17%	13%	8%	6%	0%	20%	0%	0%	23%
COc1cc(Nc2nccc(N3CCC(NS(=O)(=O)c4ccc(NC(C)=O)cc4)CC3)n2)cc(OC)c1OC [GSK1379825]	0%	25%	6%	90%	21%	0%	5%	0%	0%	0%
